# Reference: PubChem BioAssay AID618 (Sanford-Burnham Center for Chemical Genomics, 2007)
# Hit rate of the full screen: of about 87,000 compounds, about 540 (0.62%) were called active. No rule for the calls is given here. This excerpt belongs to a sample that is enriched for actives. Results with a measured potency or affinity are listed apart.
# Assay: MT1-MMP gene expression reporter suppression – cell-based, luciferase reporter, luminescence (AID 618);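 also: actives suppress MT1-MMP promoter-driven transcription so potencies describe inhibitors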
# Conditions: MT1-MMP promoter luciferase reporter cells
row,Structure (SMILES),outcome
1,Nc1ccc(O)c(-c2nc3ccccc3s2)c1,inactive
2,CC(=O)Nc1ccccc1OCC(=O)c1cc(C)n(Cc2cccs2)c1C,inactive
3,Cc1ccc(C)c(N2CCN(C(=O)c3ccc(CS(=O)(=O)c4ccccc4C)o3)CC2)c1,inactive
4,CC1=NC(=O)C(N=Nc2cccc(O)c2)N1c1ccccc1 (stereo unspecified),inactive
5,COc1ccc(NS(=O)(=O)c2ccc(N)c(C(=O)O)c2)cc1,inactive
6,Cc1cc(C)cc(NC(=O)CCn2ccnc2C)c1,inactive
7,COc1ccccc1OCCSc1nnnn1-c1ccc(C)cc1,inactive
8,CCn1c(SCC(=O)c2cc(C)n(CC3CCCO3)c2C)nc2ccccc21 (stereo unspecified),inactive
9,OC(CCN1CCCC1)(c1ccccc1)C1CCCCC1 (stereo unspecified),inactive
10,O=C(CCSCCc1ccccn1)Nc1ccc(Br)cn1,inactive
11,CCCC(=O)Nc1ccc(Cl)c(NC(=O)c2cccnc2)c1,inactive
12,O=C(OCc1csc(-c2ccccc2)n1)c1cccs1,inactive
13,C/C=C(/C(=C/C)c1ccc(O)cc1)c1ccc(O)cc1,inactive
14,Cn1c(=O)c2c(nc(CN3CCN(c4ccccc4)CC3)n2CCCc2ccccc2)n(C)c1=O,inactive
15,CC(C)=C1SC(N2CCN(Cc3ccccc3)CC2)=NC1=O,inactive
16,COCCn1nnnc1C(c1ccc(OC)cc1OC)N1CCN(c2ccccc2F)CC1 (stereo unspecified),inactive
17,CCOc1nc(NC2CCCCC2)nc(NC(C)(C)C)n1,inactive
18,O=C(Nc1cccnc1)c1c(F)c(F)c(F)c(F)c1F,inactive
19,Cn1cccc1C(=O)NC(=O)COC(=O)CC12CC3CC(CC(C3)C1)C2,inactive
20,c1ccc(-c2noc(-c3ccc4ccccc4c3)n2)cc1,active
21,COc1ccc(S(=O)(=O)Cc2ccc(C(=O)N3CCc4ccccc4C3)o2)cc1,inactive
22,COCC(C)n1c(C)cc(C(=O)CSc2ccc(NC(C)=O)cc2)c1C (stereo unspecified),inactive
23,COC(=O)c1ccccc1NC(=O)c1cc(-c2cccs2)on1,inactive
24,Cc1c(C(=O)OCC(C)C)[nH]c2c1C(=O)CC(c1cccs1)C2 (stereo unspecified),inactive

row,Structure (SMILES),outcome
1,COc1ccc(OC)c(NC(=O)C2CCCNC2=O)c1 (stereo unspecified),inactive
2,Cc1ccc(CN(c2ccc(C(=O)NCc3ccccn3)cc2)S(C)(=O)=O)cc1,inactive
3,C=C(c1ccc(OC)cc1)c1ccc(OC)cc1,inactive
4,COc1cc(C(=O)Nc2cc(C)ccn2)cc(OC)c1OC,inactive
5,O=C(Nc1ccc(N2CCCCC2)c(C(=O)O)c1)c1ccco1,inactive
6,Cc1ccc(CS(=O)(=O)CCC(=O)NCc2ccc3c(c2)OCO3)cc1,inactive
7,CC1(C)CC(=O)C(C2C3=C(CC(C)(C)CC3=O)Oc3ccccc32)=C(O)C1 (stereo unspecified),inactive
8,O=C(Cc1n[nH]c(=O)c2ccccc12)OCC(=O)c1ccc2c(c1)OCCO2,active
9,O=C(Cn1ncc2c(=O)oc3ccccc3c21)NCCN1CCN(c2ccccc2F)CC1,inactive
10,COc1ccc(N/C=C\C(=O)c2ccc3c(c2)OCO3)cc1,inactive
11,O=C(Nc1cc(C(F)(F)F)ccc1N1CCOCC1)c1c(F)c(F)c(F)c(F)c1F,inactive
12,O=C(O)CSCC(=O)Nc1ccccc1,inactive
13,CC(C)(C)c1ccc(C(=O)Nc2cnccn2)cc1,active
14,Nc1cccc(-c2nc3ccccc3s2)c1,inactive
15,c1ccc(-c2nnc(-c3cccc(-c4nnc(-c5ccccc5)o4)c3)o2)cc1,inactive
16,CCCSc1nnc(Sc2nnnn2-c2ccccc2)s1,inactive
17,CCn1c(=O)c2c(nc3n2CC(C)CN3CCc2ccccc2)n(C)c1=O (stereo unspecified),inactive
18,Cc1ccc2oc(-c3ccco3)nc2c1,inactive
19,Cc1ccc(-c2noc(-c3cccs3)n2)cc1,inactive
20,COC(=O)CSc1nsc(SCC(=O)OC)n1,inactive
21,CCC1(C)Cc2c(sc3nn[nH]c(=O)c23)CO1 (stereo unspecified),inactive
22,Cc1ccc(-c2cc(C(=O)N/N=C/c3ccco3)[nH]n2)cc1,inactive
23,COc1ccccc1N(CC(=O)NC1CCCC1)C(=O)CCC(=O)Nc1cc(C)on1,inactive
24,Cc1c(NC(=O)c2ccc(=O)oc2)c(=O)n(-c2ccccc2)n1C,inactive

row,Structure (SMILES),outcome
1,Cc1cc(C(=O)NCCN2CCN(c3cccc(Cl)c3)CC2)n(-c2ccccc2)n1,active
2,Cn1c(-n2c(-c3ccco3)nc3ccccc3c2=O)nc2ccccc21,inactive
3,CCCNCC(O)COc1ccccc1C(=O)CCc1ccccc1 (stereo unspecified),active
4,Cc1cc(NC(=O)c2ccc3c(c2)OCO3)no1,inactive
5,CS(=O)(=O)c1ccc2nc(NC(=O)c3ccco3)sc2c1,inactive
6,COc1ccc(-c2nc3ccccc3c(=O)n2CCN2CCOCC2)cc1,inactive
7,Cc1ccc(C(=O)Nc2ccccc2OC(F)F)cc1,inactive
8,COc1ccc(NC(=O)c2cccs2)cc1,inactive
9,COc1ccccc1NC(=O)CN1C(=O)NC(C)(C)C1=O,inactive
10,O=C1CCCCCN1C(=O)c1ccc(C(=O)N2CCCCCC2=O)cc1,inactive
11,Nc1ccc(-c2nc3c(Cl)c(N)ccc3[nH]2)cc1,inactive
12,Cn1c(C(=O)NCCN2CCCCCC2)cc2c(=O)n(C)c3ccccc3c21,inactive
13,CCOC(=O)c1c(C)cc(=O)oc1C,inactive
14,COc1ccccc1C(=O)Nc1nc(-c2cccs2)c(NC(C)=O)s1,inactive
15,Cc1cccc(C)c1NC(=O)CSc1nnc(CCCCCNC(=O)OC(C)(C)C)o1,inactive
16,CCOC(=O)CNC(=O)C(CC(C)C)NC(=O)C1CCCCC1 (stereo unspecified),inactive
17,Nc1nc(Nc2ccccc2)nc2ccccc12,active
18,Cn1c(-c2ccc(N)cc2)nc2ccccc21,inactive
19,O=C(O)CCCn1c(=O)[nH]c2ccccc2c1=O,inactive
20,C=CCN1CC(c2nc3ccccc3n2Cc2cccc3ccccc23)CC1=O (stereo unspecified),inactive
21,O=C1CCC(=O)N1CCCCCc1nc(-c2ccccc2)no1,inactive
22,COC(=O)CSc1cc(C(=O)c2nccn2C)c2ccccc2n1,inactive
23,COc1ccc(N2CCN(C(=O)CCNS(=O)(=O)c3cccs3)CC2)cc1,inactive
24,S=c1sc2c(N3CCOCC3)ncnc2n1-c1ccccc1,inactive

row,Structure (SMILES),outcome
1,CCOc1ccc(Br)cc1S(=O)(=O)Nc1ccccc1N1CCOCC1,inactive
2,O=C(NCC(c1cccs1)N1CCOCC1)c1ccco1 (stereo unspecified),inactive
3,O=C(c1cccc(Cl)c1)N1CCN(c2ccccn2)CC1,inactive
4,COc1cc(-c2nc(-c3cccc(C)c3)no2)cc(OC)c1OC,inactive
5,COc1ccc(CCNc2oc(-c3ccco3)nc2C#N)cc1,inactive
6,Cc1c(NC(=O)c2cnn3c2NC(c2ccc(Br)cc2)CC3C(F)(F)F)c(=O)n(-c2ccccc2)n1C (stereo unspecified),inactive
7,COc1ccc(C2=Nn3c(nnc3-c3ccccc3)SC2)cc1OC,inactive
8,CCCn1nnc(NC(=O)c2cccc(Cl)c2)n1,inactive
9,Fc1ccc(-c2nnc(NC3=NCCCCC3)o2)cc1,active
10,Cc1cc(N/C=C/C(=O)c2ccc(Br)cc2)no1,inactive
11,COCCCNC(=O)Cn1nnc(-c2ccccc2NC(=O)c2ccccc2F)n1,inactive
12,CCOc1ccc(C2=Nn3c(nnc3-c3ccc(OC)cc3)SC2)cc1,inactive
13,NC(=O)c1cnn2c(C(F)(F)F)cc(-c3ccc(F)cc3)nc12,inactive
14,COc1cccc(C2CC(=O)Nc3cc4c(cc32)OCCO4)c1OC(C)C (stereo unspecified),inactive
15,CCCCS(=O)(=O)/C=C\C=C/S(=O)(=O)CCCC,active
16,CCOC(=O)c1cc(C)sc1NC(=O)CCC(=O)O,inactive
17,Cc1ccc(-n2nc(-c3ccc(N)cc3)cc2N)cc1,inactive
18,CCCCOC(=O)Nc1ccc(C(N)=O)cc1,inactive
19,Fc1ccc(Nc2nc(N3CCOCC3)c3ccccc3n2)cc1,inactive
20,O=C1c2ccccc2NC(c2ccc(Cl)cc2Cl)N1Cc1ccccc1 (stereo unspecified),inactive
21,CCOC(=O)C1=NN(c2ccc(OC)cc2)C(c2ccccc2)CC1=O (stereo unspecified),inactive
22,CSc1ccc2c(c1)N(CCC1CCCCN1C)c1ccccc1S2 (stereo unspecified),active
23,COc1ccc(OC)c(NS(=O)(=O)c2ccc(N3CCCC3=O)cc2)c1,active
24,COc1ccc(S(=O)(=O)Nc2cc(Cl)ccc2OC)cc1,active

row,Structure (SMILES),outcome
1,COc1ccc(C2=Nn3c(nnc3-c3ccccc3OC)SC2)cc1OC,active
2,CCOC(=O)c1n[nH]c2ccccc12,inactive
3,Cc1ccc(NC(=O)Cc2cn3ccsc3n2)nc1,inactive
4,O=c1[nH]c(CN2CCN(c3ccc([N+](=O)[O-])cc3)CC2)nc2ccsc12,inactive
5,N=c1n(CCN2CCOCC2)c2ccccc2n1Cc1ccccc1Br,inactive
6,CCCCC(=O)Nc1ccc2oc(-c3ccncc3)nc2c1,inactive
7,CCCCC(=O)Nc1ccc(C(=O)N2CCC(C(=O)OCC)CC2)cc1,inactive
8,COc1ccc(CS(=O)(=O)/C(Cl)=C(/Cl)C(=O)Nc2ccc(OC)nc2)cc1,active
9,CCn1cnc2c1c(=O)n(Cc1csc(-c3ccccc3)n1)c(=O)n2Cc1ccccc1,inactive
10,CCCOc1ccc(C(CC(=O)O)NC(=O)C23CC4CC(CC(C4)C2)C3)cc1 (stereo unspecified),inactive
11,O=C(Nc1ccc(N2CCN(C(=O)c3ccco3)CC2)cc1)c1cccc(F)c1,inactive
12,COc1ccc(OC)c(S(=O)(=O)n2nc(-c3ccccc3)cc2N)c1,inactive
13,O=C(COc1ccc(Cl)cc1Cl)Nc1ccccn1,active
14,Cc1ccc2c(c1)-c1ccccc1S(=O)(=O)N2,inactive
15,c1ccc(COc2ccc(OCCn3cncn3)cc2)cc1,inactive
16,CCCCCOC(=O)CSc1n[nH]c(=O)[nH]c1=O,inactive
17,c1ccc(Cn2c(-c3cncs3)nc3ccccc32)cc1,inactive
18,Clc1ccccc1CSc1nnc(Cn2cnc3ccccc32)n1-c1ccccc1,inactive
19,COCCn1c(C)cc(C(=O)CSc2ncn[nH]2)c1C,inactive
20,Cc1nc2c(ccc3nc(NC(=O)c4ccc(S(=O)(=O)N(C)C)cc4)sc32)s1,inactive
